The source made the active and inactive calls. Rule for the calls: active = hit-call score of the fitted dose curve at least 0.9, where 1 is the maximum; inactive = score below 0.9.

Read-out in this assay: Interleukin 2 (IL2), IL2 (gene 3558)
The assay can be described thus: BSK_BT_xIL2: BioMAP Diversity Plus: BT Assay for Interleukin 2 (IL2) Biomarker Activity (AID 2284245). To be noted: primary human B cells with PBMC. Here is the method:
BSK_BT is a cell-based, multiplexed-readout assay that uses B cell and peripheral blood mononuclear cells, a human vascular primary cell co-culture, with measurements taken at 24 hours after chemical dosing in a microplate: 96-well plate.BSK_BT_xIL2 is an assay component measured in the BSK_BT assay. It measures secreted IL-2 related to regulation of gene expression using LumineX xMAP technology.Data from the assay component BSK_BT_xIL2 was analyzed at the endpoint, BSK_BT_xIL2, in the positive analysis fitting direction relative to DMSO as the negative control and baseline of activity. Using a type of cytokine quantitation reporter, gain or loss-of-signal activity can be used to understand protein changes. To generalize the intended target to other relatable targets, this assay endpoint is annotated to the 'cytokine' intended target family, where the subfamily is 'interleukins'.
The levels of cell surface (or secreted, indicated by the prefix "s") biomarker endpoints were measured by ELISA. Overt cytotoxicity to cells in confluent adherent cultures (all systems other than the BT system) was assessed by measuring total protein levels using sulforhodamine B (SRB) staining in parallel cultures at the time of biomarker measurements, indicated as SRB endpoints. For proliferation assays for adherent cell types, individual cell types are cultured at sub-confluence and relative cell numbers quantified by SRB staining at time points optimized for each system (48 h: 3C and CASM3C systems; 72 h: BT and HDF3CGF systems; 96 h: SAg system). SRB was performed by staining cells with 0.1% SRB after fixation with 10% TCA and reading wells at 560 nm.Viability and proliferation of PBMC (T cells) was quantified by Alamar Blue reduction for the SAg and BT systems. For PBMC viability (referred to as PBMC Cytotoxicity within the assay endpoint names), cells were plated (75,000/well in a 96-well plate) and then chemical samples added for 1 h before addition of activators, SEB and TSST-1 (20 ng/mL final concentration each). Cells were incubated for 90 h. Then, Alamar Blue (20 uL/well) (Invitrogen, Cat DAL1100) was added for 6 h, and the plates were read with a fluorescence microplate reader at 546/580 nm (excitation/emission). For PBMC proliferation, cells were plated and activated as above but incubated for only 16 h prior to addition of Alamar Blue. Plates were read after 6 h.
Regarding `CC1(C)C2=CCCC(C)(C)[C@]23CC[C@H]1C3`, the outcome was inactive. Take `CN(C)C(=S)SC(=S)N(C)C`: the concentration at half-maximal activity (AC50) was 0.432 µM (active). The same measure, in the same setting: with `COc1ccc(CCN2CCC(Nc3nc4ccccc4n3Cc3ccc(F)cc3)CC2)cc1` the figure was 6.51 µM (active). Take `CSCCC=O`: the outcome was inactive. The same measure, in the same setting: with `c1ccc2cc(Nc3ccc(Nc4ccc5ccccc5c4)cc3)ccc2c1` the entry was “inactive”. As for `CN(c1nccc(=O)[nH]1)C1CCN(c2nc3ccccc3n2Cc2ccc(F)cc2)CC1`, the AC50 is 9.2 µM (active). Consider `CCCCCC(C=O)=Cc1ccccc1`, for which the result was inactive. In the case of `CCCCOC(=O)CCCCCCCC(=O)OCCCC`, the result was inactive. Still for that read-out and setting: under `IC(I)I` stands “inactive”. For `CC(=O)Nc1ccc(C(=O)CCl)cc1`, the half-maximal activity concentration (AC50) was 5.57 µM (active).

As for `CC(=O)C1(C)CC2=C(CCCC2(C)C)CC1C` (stereo not drawn), the outcome was inactive. Turning to `Cc1cc(CCC(=O)OCCOCCOCCOC(=O)CCc2cc(C)c(O)c(C(C)(C)C)c2)cc(C(C)(C)C)c1O`, the outcome was inactive. `COc1ccc(OC)c(N=Nc2c(O)ccc3ccccc23)c1`: the result was inactive. Turning to `CC(C)(C)CC(C)(C)c1ccc(OCCOCC[N+](C)(C)Cc2ccccc2)cc1`, the AC50 is 6.28 µM (active). As for `C[C@@H]1CCN(C(=O)[C@H](CCCN=C(N)N)NS(=O)(=O)c2cccc3c2NC[C@H](C)C3)[C@@H](C(=O)O)C1`, the outcome was inactive. On to `O=C1c2ccccc2C(=O)c2c(O)ccc(O)c21`, for which the AC50 is 3.97 µM (active).

On to `CC=Cc1ccc(OCC)c(O)c1`, for which the outcome was inactive.

Turning to `O=C1OC[C@H](Cc2cccc(O)c2)[C@H]1Cc1cccc(O)c1`, the result was inactive. On the same count and under the same terms, under `CC(C)(N=C=O)c1cccc(C(C)(C)N=C=O)c1` stands “inactive”; under `C=C(C)C(=O)OCCOCCOCCOCCOC(=O)C(=C)C`, “inactive”. Consider `c1ccc(CCc2ccccc2)cc1`, for which the result was inactive. Still for that read-out and setting: under `O=C1OC2(c3ccccc31)c1ccc(O)c(Br)c1Oc1c2ccc(O)c1Br` stands “inactive”; under `c1ccc(Oc2ccccc2)cc1`, “inactive”. With `C1=CC2C3C=CC(C3)C2C1` (stereo not drawn), the outcome was inactive.

For the molecule `C=C(C)C(=O)OCCOCCOCCOC(=O)C(=C)C`, the outcome was inactive. On the same count and under the same terms, under `CCCCCCCCCCCCCCCC(=O)OC/C=C(C)/C=C/C=C(C)/C=C/C1=C(C)CCCC1(C)C` stands “inactive”; under `CS(=O)(=O)c1ccc(C2=C(c3ccccc3)C(=O)OC2)cc1`, “inactive”. Take `C=C(C)C(=O)OCC(CC)(COC(=O)C(=C)C)COC(=O)C(=C)C`: the AC50 is 19.7 µM (active). As to `Clc1cc(Cl)c(-c2c(Cl)c(Cl)cc(Cl)c2Cl)cc1Cl`, the AC50 was 4.55 µM (active). Consider `C=C(C)[C@H]1CC=C(C)C(=O)C1`, for which the result was inactive.

Consider `Oc1c(Cl)cc(Cl)c(Cl)c1Cc1c(O)c(Cl)cc(Cl)c1Cl`, for which the half-maximal activity concentration (AC50) is 19.6 µM (active).

`CN(C)C(=O)Nc1ccc(Oc2ccc(Cl)cc2)cc1`: the AC50 is 20 µM (active).

As to `CC(=O)c1c(C)c([N+](=O)[O-])c(C(C)(C)C)c([N+](=O)[O-])c1C`, the outcome was inactive.

Regarding `CCCCN(CCCC)C(=O)N(CCCC)CCCC`, the half-maximal activity concentration (AC50) was 32.5 µM (active). Regarding `CC(C=O)Cc1ccc(C(C)(C)C)cc1` (stereo not drawn), the outcome was inactive. Consider `CCC(C)c1cc([N+](=O)[O-])cc([N+](=O)[O-])c1OC(=O)OC(C)C` (stereo not drawn), for which the AC50 is 20 µM (active).

For the molecule `CCN(CC)C(=O)N(CC)CC`, the result was inactive. Regarding `COc1cc(Cl)c(OC)cc1N`, the outcome was inactive.
